# Results as given in PubChem BioAssay.
# Test system: Sam68 (KHDRBS1)
# Assay: compounds binding KHDRBS1 protein – biochemical, small-molecule microarray, 635 nm fluorescence, primary screen (AID 1125);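 note: score merges 667 nm channel intensity with signal to noise over triplicate slides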
# Conditions: higher = more signal
row,Structure (SMILES),composite z-score
1,CC(C)[Si]1(C(C)C)OCc2cc(C3CC3)nc(-c3ccc(Oc4ccccc4)cc3)c21,-0.459
2,O=C1NC(=O)C2C1C=CC(C(O)c1ccco1)N2Nc1ccc(Cl)cc1Cl (stereo unspecified),-0.0532
3,Cc1ccc(N2C(=O)c3ccccc3[C@@H](C(=O)NCCCN(C)C)[C@@H]2c2ccc(CO)cc2)nc1,-0.292
4,CCCCCCc1nc(Cc2cc(OC)c(OC)c(OC)c2)cc2c1[Si](C(C)C)(C(C)C)OC2,0.239
5,CCOC(=O)C1=C[C@@H](C(C)(C)C)N(S(=O)(=O)c2ccc(C)cc2)[C@H]1c1cccc2ccccc12,1.05
6,COc1cc2c(cc1O)C(c1cccs1)N(Cc1cc3c(cc1Br)OCO3)CC2 (stereo unspecified),1.04
7,C=CCNC(=O)[C@@H]1[C@H]2C(=O)O[C@H](c3ccccc3)[C@H](c3ccccc3)N2[C@H](c2ccccc2OCCO)[C@@]12C(=O)Nc1ccc(C#CCC(C(=O)OC)C(=O)OC)cc12,1.27
8,C=CCN1C(=O)[C@]2(CCS(=O)(=O)c3ccccc3)N=C(c3ccc(OCCCO)cc3)O[C@@H]2c2ccccc21,1.31
9,CC(c1ccccc1)C(O)C1C=CC2C(=O)N(C)C(=O)C2N1Nc1ccccc1 (stereo unspecified),1.31
10,N#Cc1ccc(NN2C(C(O)c3ccc(Br)cc3)C=CC3C(=O)N(c4ccccc4)C(=O)C32)cc1 (stereo unspecified),0.83
11,COc1ccc([Si](C)(C)[C@@H]2[C@@H](CCO)O[C@]3(C(=O)N(Cc4cccc(NC(=O)[C@H](C)O)c4)c4ccccc43)[C@H]2C)cc1,1.31
12,CCCCC(CC)C(O)C1C=CC2C(=O)N(C)C(=O)C2N1Nc1ccccc1 (stereo unspecified),1.31
13,COCCOC(=O)N1C(=O)[C@@]2(c3cc(C#CCCO)ccc31)[C@H](c1ccc(OCCO)cc1)N1[C@H](c3ccccc3)[C@H](c3ccccc3)OC(=O)[C@H]1[C@@H]2C(=O)Nc1nc2ccccc2s1,1.31
14,[N-]=[N+]=NCc1ccccc1[C@@H]1OC(c2ccc(OCCCO)cc2)=N[C@]1(CCS(=O)(=O)c1ccccc1)C(=O)O,0.585
15,O=C1C[C@]2(c3ccc([N+](=O)[O-])cc3)C(=O)N(C3CC3)c3cc(CO)ccc3[C@H]2N1CC12CC3CC(CC(C3)C1)C2,-0.183
16,CCCC[C@@H]1C[C@H]1[C@@H](NC(=O)c1cccs1)c1ccccc1C(F)(F)F,1.27
17,O=C(Cc1ccccc1)[C@H]1C2C=CCCC(c3ccccc3)=C2CN1Cc1ccccc1 (stereo partly specified),-0.299
18,COC(=O)[C@]1(CCS(=O)(=O)c2ccccc2)N=C(c2ccc(OCCCO)cc2)O[C@@H]1c1ccccc1N=[N+]=[N-],1.29

row,Structure (SMILES),composite z-score
1,COCCOC(=O)N1C(=O)[C@@]2(c3cc(C#CC4=CCCCC4)ccc31)[C@H](c1ccccc1OCCO)N1[C@H](c3ccccc3)[C@H](c3ccccc3)OC(=O)[C@H]1[C@@H]2C(=O)N1CCN(c2ncccn2)CC1,1.06
2,CN(C)C(=O)[C@@]1(Cc2ccccc2)N=C(c2ccc(OCCCO)cc2)O[C@H]1c1ccccc1,0.983
3,COc1ccc(C#Cc2ccc3c(c2)[C@]2(C(=O)N3)[C@H](C(=O)O)[C@H]3C(=O)O[C@H](c4ccccc4)[C@H](c4ccccc4)N3[C@@H]2c2ccc(O)cc2)cc1,0.285
4,CCCCC[C@H]1OC[C@@]23C=C(Br)[C@@H](CC12)[C@@]1(CO1)C3=O (stereo partly specified),0.491
5,CC1CC/C=C\[C@H]2OC34C=CCN(c5ccc(Cl)cc5)C(=O)[C@H]3N(C(C)CO)C(=O)[C@]4(C)C2C(=O)O1 (stereo partly specified),-0.297
6,COc1cc2c(cc1O)C(C1CC1)N(Cc1cccc(OC(F)(F)F)c1)CC2 (stereo unspecified),-0.316
7,COc1cc(C(O)C2C=CC3C(=O)N(C)C(=O)C3N2Nc2ccccc2)cc(OC)c1OC (stereo unspecified),1.11
8,[N-]=[N+]=NCc1ccccc1[C@H]1OC(c2ccc(OCCCO)cc2)=N[C@@]1(Cc1ccccc1N=[N+]=[N-])C(=O)NCC(O)CO (stereo partly specified),1.3
9,COC(=O)[C@@]1(Cc2ccc(OC)cc2)[C@H]2c3cc(C(=O)N(C)C)n(Cc4ccc(OC(F)(F)F)cc4)c3C[C@H]2CN1C(=O)c1ccccc1,-0.264
10,C=C(/C(=C/C[C@H](OC(C)=O)c1ccc(CO)o1)c1cnc2ccccc2c1)C(C)C,1.29
11,Cc1ccc(S[C@]2(C(=O)NCc3ccccc3)CC(=O)N(C3CCCCC3)[C@@H]2c2ccc(CO)cc2I)cc1,1.23
12,COc1ccc([Si](C)(C)[C@@H]2[C@@H](CC(=O)N3Cc4ccccc4C[C@H]3CO)O[C@]3(C(=O)N(Cc4ccc(N5C(=O)c6cccc7cccc5c67)cc4)c4ccccc43)[C@H]2C)cc1,1.31
13,CCOC(=O)C[C@H]1[C@H](OC(=O)c2ccccc2-c2ccccc2)[C@@H](NC(=O)c2ccc3ccccc3n2)c2cc(OCCCO)ccc2N1C(=O)Cc1ccc(OC)cc1,0.368
14,CCOc1cc(C(O)C2C=CC3C(=O)NC(=O)C3N2Nc2ccc(Cl)cc2Cl)ccc1O (stereo unspecified),-1.94
15,Cc1ccc(NN2C(C(O)c3c(F)cccc3Cl)C=CC3C(=O)N(C4CCCCC4)C(=O)C32)cc1 (stereo unspecified),1.25
16,CCOC(=O)C[C@H]1[C@H](OC(=O)c2ccc(-c3ccccc3)cc2)[C@@H](NC(=O)CC(C)C)c2cc(OCCCO)ccc2N1C(=O)c1ccc2ccccc2n1,0.787
17,COC(=O)[C@@]1(Cc2ccccc2)[C@H]2c3cc(C(=O)N4CCCC4)n(CCc4ccccn4)c3C[C@H]2CN1C(=O)c1ccccc1,0.761
18,Cc1ccc(S[C@]2(C(=O)NC(C)C)CC(=O)N(Cc3cc(C(F)(F)F)cc(C(F)(F)F)c3)[C@@H]2c2ccc(CO)cc2)cc1,-0.374
